Source: the antibiotic and cytotoxicity screens of Wong et al. (2023)
About 3,300 (8.5%) of roughly 39,000 compounds were called active. For the sample, actives were picked, then their nearest neighbours and some compounds at random.

system: HepG2; assay: cytotoxicity call (relative viability < 0.9); settings: 10 µM

Compound | cytotoxicity call
C[C@@H]1CN([C@@H](C)CO)C(=O)c2cc(NC(=O)C3CCCCC3)ccc2O[C@@H](C)CCCCO[C@H]1CN(C)Cc1ccc(Cl)c(Cl)c1 | active
C[C@@H]1CN([C@@H](C)CO)C(=O)Cc2cc(NC(=O)Nc3cccc4ccccc34)ccc2O[C@H]1CN(C)C(=O)NC1CCCCC1 | inactive
COc1ccc([C@@H]([C@H](Cc2ccccc2)OC(C)=O)N2C[C@@H](OC(C)=O)[C@@H]3C(=NO[C@H]3c3ccccc3)[C@@H]2Cc2ccccc2)cc1 | inactive
OCc1cncnc1 | inactive
N[C@@H]1CC(=O)N(c2ccc(F)cc2)C1 | inactive
Cc1ccc(S(=O)(=O)N(C)C[C@@H]2OCCCC[C@H](C)Oc3ccc(NC(=O)Nc4ccccc4)cc3C(=O)N([C@@H](C)CO)C[C@H]2C)cc1 | inactive
COc1cc(N2CCC(N)CC2)ccc1Nc1ncc(Cl)c(-c2c[nH]c3ccccc23)n1 | active
CC(C)=CCCC(C)=CCOc1ccc2ccc(=O)oc2c1 | inactive
C[C@@H]1CN([C@H](C)CO)C(=O)c2cc(NC(=O)CCC(F)(F)F)ccc2O[C@H]1CN(C)Cc1ccc(C(=O)Nc2ccccc2N)cc1 | inactive
COc1cccc(C#Cc2ccc3c(c2)O[C@H](CN(C)C(=O)c2ccccn2)[C@H](C)CN([C@@H](C)CO)S3(=O)=O)c1 | inactive
C[C@@H]1CN([C@@H](C)CO)C(=O)c2cc(C#CCN(C)C)cnc2O[C@H]1CN(C)Cc1ccc(C(=O)O)cc1 | inactive
CO[C@@H]1CN(C)C(=O)c2ccc(NS(C)(=O)=O)cc2OC[C@@H](C)N(C(=O)c2ccc3c(c2)OCO3)C[C@@H]1C | inactive
C[C@@H]1CCCCO[C@@H](CN(C)C(=O)c2ccccc2)[C@H](C)CN([C@@H](C)CO)C(=O)c2cc(NC(=O)c3ccccc3)ccc2O1 | inactive
C[C@H]1CN([C@@H](C)CO)C(=O)c2cccc(NC(=O)c3cnccn3)c2O[C@H]1CN(C)C(=O)Nc1ccccc1 | inactive
C[C@@H]1CCCCO[C@H](CN(C)Cc2ccc3c(c2)OCO3)[C@@H](C)CN([C@H](C)CO)C(=O)c2cc(NC(=O)Nc3ccccc3)ccc2O1 | inactive
C[C@H]1CCCCO[C@H](CN(C)C(=O)Nc2cccc3ccccc23)[C@@H](C)CN([C@@H](C)CO)C(=O)c2cc(NS(=O)(=O)c3ccc(F)cc3)ccc2O1 | active
Cn1cnc(S(=O)(=O)N[C@@H]2C=C[C@@H](CC(=O)NCC3CC3)O[C@H]2CO)c1 | inactive
COc1ccc(S(=O)(=O)Nc2ccc3c(c2)CC(=O)N([C@H](C)CO)C[C@H](C)[C@H](CN(C)S(=O)(=O)c2ccc(C)cc2)O3)cc1 | inactive
COc1ccc(NC(=O)Nc2ccc3c(c2)C(=O)N([C@@H](C)CO)C[C@@H](C)[C@H](CN(C)Cc2ccc4c(c2)OCO4)OCCCC[C@@H](C)O3)cc1 | inactive
C[C@@H]1CN([C@@H](C)CO)C(=O)Cc2cc(NS(=O)(=O)c3ccc(Cl)cc3)ccc2O[C@@H]1CN(C)Cc1ccc(C(=O)Nc2ccccc2N)cc1 | inactive
O=C(Nn1cnnc1)c1ccccc1 | inactive
C[C@@H]1CCCCO[C@@H](CN(C)Cc2ccccc2)[C@H](C)CN([C@@H](C)CO)C(=O)c2cc(NC(=O)CCC(F)(F)F)ccc2O1 | inactive

Compound | cytotoxicity call
C[C@@H]1CCCCO[C@H](CN(C)S(=O)(=O)c2ccc(Cl)cc2)[C@@H](C)CN([C@@H](C)CO)C(=O)c2cc(NC(=O)CCC(F)(F)F)ccc2O1 | inactive
C[C@H]1CN([C@@H](C)CO)C(=O)c2cc(NC(=O)Cn3cnnn3)ccc2O[C@H]1CN(C)Cc1ccc(C(=O)O)cc1 | inactive
Cc1[nH]c(=O)[nH]c(=O)c1S(=O)(=O)N1CCC[C@H](C(=O)NCc2ccc3c(c2)OCO3)C1 | inactive
C[C@@H]1CCCCO[C@@H](CN(C)Cc2ccc3c(c2)OCO3)[C@H](C)CN([C@H](C)CO)C(=O)c2cc(NC(=O)NC3CCCCC3)ccc2O1 | inactive
CCOC(=O)[C@H](CCc1ccccc1)N[C@@H](C)C(=O)N1C(=O)N(C)C[C@H]1C(=O)O | inactive
C[C@@H]1CCCCO[C@@H](CN(C)C(=O)Nc2ccccc2)[C@@H](C)CN([C@H](C)CO)C(=O)c2cc(NC(=O)CCCCCC(=O)Nc3ccccc3N)ccc2O1 | inactive
C[C@@H]1CCCCO[C@H](CN(C)Cc2ccc(Cl)c(Cl)c2)[C@@H](C)CN([C@H](C)CO)C(=O)c2cc(NC(=O)Cc3ccccc3)ccc2O1 | active
C[C@H]1CN([C@@H](C)CO)C(=O)c2cc(NC(=O)CCCCCC(=O)Nc3ccccc3N)ccc2O[C@H]1CN(C)CC1CCCCC1 | active
O=C(C[C@@H]1C[C@@H]2c3cc(NC(=O)Nc4ccccc4F)ccc3O[C@@H]2[C@@H](CO)O1)NCc1ccc(Oc2ccccc2)cc1 | active
O=C(C[C@H]1CC[C@@H]2[C@H](COC[C@@H](O)CN2C(=O)Nc2ccc(F)cc2)O1)NCCCN1CCOCC1 | inactive
C[C@@H]1CN([C@@H](C)CO)C(=O)c2cc(NC(=O)Nc3ccc(F)cc3)ccc2O[C@@H](C)CCCCO[C@@H]1CN(C)S(=O)(=O)c1ccc(F)cc1 | inactive
CC(=O)OC1CC23CC24CCC(OC2OCC(O)C(O)C2O)C(C)(C)C4CCC3C2(C)CC3OC4(CC(C)C3C12C)OC(O)C1(C)OC41 (stereo not drawn) | inactive
C[C@@H]1CCCCO[C@H](CN(C)C(=O)C2CCCCC2)[C@H](C)CN([C@@H](C)CO)C(=O)c2cc(NC(=O)NC3CCCCC3)ccc2O1 | active
C[C@H](CO)N1C[C@H](C)[C@H](CN(C)Cc2ccc(Oc3ccccc3)cc2)Oc2c(NS(=O)(=O)c3ccc(F)cc3)cccc2C1=O | inactive
C[C@@H]1CN([C@H](C)CO)C(=O)c2cccc(NS(=O)(=O)c3cccs3)c2O[C@H]1CN(C)Cc1ccc(-c2ccccc2)cc1 | inactive
C[C@@H]1CN([C@H](C)CO)C(=O)Cc2cc(NC(=O)C3CCCCC3)ccc2O[C@H]1CN(C)S(C)(=O)=O | inactive
COc1ccc(NC(=O)Nc2ccc3c(c2)C(=O)N([C@H](C)CO)C[C@@H](C)[C@@H](CN(C)Cc2ccc(-c4ccccc4)cc2)O3)cc1 | active
O=C(Cn1cc(COc2ccc(-n3cccc3)cc2)nn1)NS(=O)(=O)c1ccccc1C(F)(F)F | inactive
OCC1CCNCC1 | inactive
O=C(NO)c1ccc(C(=O)N/N=C/c2cccc(B(O)O)c2)cc1 | inactive
O=S(=O)([O-])c1cc(I)c(O)c2ncccc12.[Na+] | active
C[C@H]1CN([C@@H](C)CO)C(=O)c2cccc(NC(=O)C3CCCCC3)c2O[C@@H]1CN(C)Cc1ccc(C(F)(F)F)cc1 | inactive

Compound | cytotoxicity call
CN(CC(=O)NCc1ccccn1)S(=O)(=O)c1cc(Br)cnc1N | active
C[C@H](CO)N1C[C@H](C)[C@@H](CN(C)Cc2ccc(-c3ccccc3)cc2)Oc2ccc(NC(=O)NC3CCCCC3)cc2C1=O | inactive
C[C@@H]1CN([C@@H](C)CO)C(=O)c2cc(NC(=O)C3CCCCC3)ccc2O[C@@H]1CN(C)Cc1ccc(Oc2ccccc2)cc1 | inactive
C[C@@H]1CN([C@@H](C)CO)C(=O)c2cc(NC(=O)Nc3ccc(C(F)(F)F)cc3)ccc2O[C@@H](C)CCCCO[C@H]1CN(C)CC1CCCCC1 | inactive
O=C(Cc1ccccn1)NCC[C@@H]1CC[C@H](NC(=O)CN2CCOCC2)[C@@H](CO)O1 | inactive
COc1ccc(CN(C)C[C@H]2OCCCC[C@H](C)Oc3ccc(NC(=O)Nc4ccc(C(F)(F)F)cc4)cc3C(=O)N([C@@H](C)CO)C[C@H]2C)cc1 | active
C[C@H]1CN([C@@H](C)CO)C(=O)Cc2cc(NC(=O)CCN3CCOCC3)ccc2O[C@H]1CN(C)S(=O)(=O)c1ccc(Cl)cc1 | inactive
COc1ccc(COC[C@]23NC(=O)N(C(=O)c4ccccc4)[C@H](c4ccccc4O2)[C@H]3CO[Si](C)(C)C(C)(C)C)cc1 | inactive
O=C(CCCCCC(=O)Nc1ccccc1O)N/N=C/[C@H](O)[C@@H](O)[C@H](O)[C@H](O)CO[C@H]1O[C@H](CO)[C@H](O)[C@H](O)[C@H]1O | inactive
CO[C@H]1CN(C)C(=O)c2ccc(NS(C)(=O)=O)cc2OC[C@@H](C)N(C(=O)C2CCCCC2)C[C@@H]1C | inactive
COc1ccc(S(=O)(=O)N(C)C[C@H]2Oc3c(NC(=O)C4CC4)cccc3C(=O)N([C@@H](C)CO)C[C@H]2C)cc1 | inactive
O=c1[nH]nc2ccccn12 | inactive
COc1cccc(CN(C)C[C@@H]2OCc3ccccc3-c3c(n(C)c4ccccc34)C(=O)N([C@@H](C)CO)C[C@@H]2C)c1 | inactive
COc1ccc(CN(C)C[C@H]2OCCCC[C@H](C)Oc3ccc(NS(=O)(=O)c4ccc(Cl)cc4)cc3C(=O)N([C@H](C)CO)C[C@H]2C)cc1 | inactive
[N-]=[N+]=Nc1ccccc1C[C@@]1(C(=O)NCc2ccccc2)N=C(c2ccc(OCCCO)cc2)O[C@@H]1c1ccccc1 | inactive
Cn1cnc(CCNC(=O)C[C@H]2CC[C@H]3[C@@H](COC[C@H](O)CN3C(=O)C3CC3)O2)c1 | inactive
COc1ccc(NC(=O)Nc2ccc3c(c2)CC(=O)N([C@H](C)CO)C[C@@H](C)[C@@H](CN(C)Cc2ccc(Cl)c(Cl)c2)O3)cc1 | inactive
CCCCCCCCCCCCCCCCOc1nc2ccc(C)cc2c(=O)o1 | inactive
C[C@@H]1CN([C@H](C)CO)C(=O)c2cc(NS(C)(=O)=O)ccc2O[C@@H](C)CCCCO[C@H]1CN(C)CC1CC1 | inactive
C[C@@H]1CN([C@H](C)CO)C(=O)Cc2cc(NC(=O)Nc3cccc4ccccc34)ccc2O[C@H]1CN(C)Cc1ccncc1 | inactive
O=[N+]([O-])c1ccc(NCCNCCO)cc1 | inactive
